# Source: ChEMBL document CHEMBL3988442, “University of Dundee, Small-Polar-MMV Screening Library” (2021)
# Hit rate of the full screen: of about 66,000 compounds, about 960 (1.5%) showed an effect of 50% or more. The list comes from a sample in which strong results are over-represented; it also holds similar structures and randomly drawn compounds.
# System: Trypanosoma brucei
# Assay: Trypanosoma brucei 72 hour study
# Assay type: functional, organism-based
# Design: scale not given: in the data most compounds retested in dose-response had high values
smiles,measurement,setting,value
CN(C)Cc1nc(-n2cnc(C(=O)NCC3CC3)c2)n2ccccc12,Percent Effect,"30.3 µM, […]",-8.964%
CN1C(=O)CC(C(=O)O)C12CCN(c1ccc3ccccc3n1)CC2 (stereo not drawn),Percent Effect,"30 µM, 30.03 µM",-0.482%
COc1ccc(CC(=O)N2CC(=O)NCC(C)(C)C2)cc1,Percent Effect,"30.3 µM, […]",-15.32%
O=C(NC[C@@H]1C[C@@H]2CN(C(=O)CO)C[C@H]2O1)c1ccsc1,Percent Effect,"30.3 µM, […]",-12.73%
Cc1nn(C)c(C)c1S(=O)(=O)N1CC[C@@H]2O[C@@H](C)C[C@H]2C1.O=C(O)C(F)(F)F,Percent Effect,"30.3 µM, […]",5.348%
CN(C)CCN1C(=O)CCC12CCCN(C(=O)C1CC=CC1)CC2.O=C(O)C(F)(F)F (stereo not drawn),Percent Effect,"30.3 µM, […]",14.28%
OCc1csc(N2CCCC(COc3cccc(F)c3)C2)n1 (stereo not drawn),Percent Effect,"30 µM, 30.03 µM",-13.56%
Cc1ccc(OCC2CCCN(c3nc(CO)cs3)C2)cc1 (stereo not drawn),Percent Effect,"30 µM, 30.03 µM",49.4%
COc1ccc(OCC2CCCN(c3nc(CO)cs3)C2)cc1 (stereo not drawn),Percent Effect,"30 µM, 30.03 µM",85.11%
Cc1nc2cc(-c3nccn3C)nn2c(N2CCCC(CO)C2)c1C (stereo not drawn),Percent Effect,"30.3 µM, […]",21.68%
Cc1nc2cc(-c3nccn3C)nn2c(N2CCCC(O)C2)c1C.Cl (stereo not drawn),Percent Effect,"30.3 µM, […]",-11.86%
CCc1c(C)nc2cc(-c3nccn3C)nn2c1N1CCCC(CO)C1 (stereo not drawn),Percent Effect,"30.3 µM, […]",50.14%
Cc1ccc(CN2CCOC3(COCCN(CCN(C)C)C3)C2)o1.O=C(O)C(F)(F)F.O=C(O)C(F)(F)F.O=C(O)C(F)(F)F (stereo not drawn),Percent Effect,"30 µM, 30.03 µM",20.44%
OC(CNC1CCOCC1)c1cccc(OCc2ccccc2)c1 (stereo not drawn),Percent Effect,"30 µM, 30.03 µM",-36.97%
OC(CNC1CCSCC1)c1cccc(OCc2ccccc2)c1 (stereo not drawn),Percent Effect,"30 µM, 30.03 µM",-20.69%
CN1CCC(NCC(O)c2cccc(OCc3ccccc3)c2)CC1 (stereo not drawn),Percent Effect,"30 µM, 30.03 µM",101.3%
Cl.c1cc(NCc2ccncc2)nc(C2CCCN2)c1 (stereo not drawn),Percent Effect,"30.3 µM, […]",7.613%
Cc1ccc(-n2ncc3c2CCCC3N)cc1C (stereo not drawn),Percent Effect,"30 µM, 30.03 µM",-37.31%
CC(C)(C)c1ccc(-n2ncc3c2CCCC3N)cc1 (stereo not drawn),Percent Effect,"30 µM, 30.03 µM",97.82%
Cc1cc(C)cc(-n2ncc3c2CCCC3N)c1 (stereo not drawn),Percent Effect,"30 µM, 30.03 µM",-36.85%
CN(C)C(=O)C1CCN(C2CCN(CC3CC3)CC2)CC1.O=C(O)C(F)(F)F.O=C(O)C(F)(F)F,Percent Effect,"30.3 µM, […]",-10.13%
CCc1nc(C2CCCN2C(=O)c2ccc3c(c2)nnn3C)no1 (stereo not drawn),Percent Effect,10 µM,-25.38%
same,Percent Effect,"30.3 µM, […]",-22.91%
c1ccc(-c2nc(CN3CCCC3Cn3cncn3)no2)cc1 (stereo not drawn),Percent Effect,"30.3 µM, […]",6.98%
CC1CCN(C(=O)C2CCN(c3ccc(Cl)cc3C#N)CC2)CC1,Percent Effect,"30.3 µM, […]",28.97%
CCN(CC)C(=O)C1CCN(c2ccc(Cl)cc2C#N)CC1,Percent Effect,"30.3 µM, […]",-5.722%
N#Cc1cc(Cl)ccc1N1CCN(C(=O)C2CCC2)CC1,Percent Effect,"30.3 µM, […]",81.04%
O=C(O)C(F)(F)F.O=C(c1cccnc1)N1CCC2(CC1)COCCN(c1ncccn1)C2,Percent Effect,"30 µM, 30.03 µM",-13.17%
